# Compounds with a hit are over-represented: about 4.1% of the library has one in this group of screens.
# Beta cell apopt: beta cell apoptosis inhibition; 300,000 compounds, 0.8% hits; AID 435005; INS-1E cytokine-induced death, ATP luminescence, 48 h; percent of positive-control rescue, neutral wells zero; protection from apoptosis, % (test concentration not listed);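 active = Every replicate reaches about 75%, or at least half do and their mean reaches it too, limit read from the data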;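 also: 0% = cytokine-treated negative control wells and 100% = positive control rescue; higher means more ATP so stronger rescue from cytokine killing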
# Bfl-1 A1 inh: inhibitors of the anti-apoptotic protein A1, read as caspase activation. MEF A1-2A-BIM cells, Caspase-Glo 3/7 luminescence, 3 h; percent of clofoctol response, vehicle zero. caspase activation, % (no concentration beside the values). 330,000 compounds, 0.066% hits;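 active = over half of replicate activation scores above 10%, or exactly half above 10 with the replicate mean above 10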
# CSC inhib: blocks cancer stem cells; inhibition, % at 7.5 µM; cancer stem cell-like cells viability, luminescence; 300,000 compounds, 1.1% hits; in the data active = inhibition above about 75%; tested in HMLE shEcad cells
# aSyn 5UTR inh: MLPCN primary screen, SNCA 5' untranslated region; alpha-synuclein 5'UTR reporter, inhibitor activity; inhibition, % (tested at 7.5 µM); 300,000 compounds, 0.82% hits; AID 1813; in the data active = inhibition above about 60%;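 also: H4 neuroglioblastoma cells stably carrying SNCA 5'UTR luciferase fusion; 0% = DMSO wells and 100% = positive control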
# Mdm2 MdmX PPI: inhibitors of human Mdm2/MdmX interaction | SaOS-2 split-luciferase Mdm2/MdmX complementation, luminescence | inhibition, % at 8 µM | AID 485346 | 330,000 compounds, 3% hits;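 active = inhibition of at least 50% at 8 µM in the primary screen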
# Target sequence (O15151 whole entry, looked up): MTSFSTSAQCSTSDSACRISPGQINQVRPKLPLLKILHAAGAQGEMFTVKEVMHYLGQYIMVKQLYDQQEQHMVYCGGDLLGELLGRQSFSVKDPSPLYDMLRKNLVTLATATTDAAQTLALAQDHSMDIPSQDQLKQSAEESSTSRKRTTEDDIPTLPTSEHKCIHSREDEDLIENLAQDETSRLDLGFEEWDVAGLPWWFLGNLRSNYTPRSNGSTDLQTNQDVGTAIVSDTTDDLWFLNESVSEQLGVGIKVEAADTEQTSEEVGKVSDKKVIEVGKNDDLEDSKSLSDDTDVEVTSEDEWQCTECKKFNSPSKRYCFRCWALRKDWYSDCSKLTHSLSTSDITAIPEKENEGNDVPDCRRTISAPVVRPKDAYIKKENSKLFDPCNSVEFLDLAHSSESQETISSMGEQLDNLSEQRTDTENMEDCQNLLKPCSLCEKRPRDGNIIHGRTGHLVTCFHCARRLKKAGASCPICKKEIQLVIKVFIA
# Target sequence (Q00987 whole entry, looked up): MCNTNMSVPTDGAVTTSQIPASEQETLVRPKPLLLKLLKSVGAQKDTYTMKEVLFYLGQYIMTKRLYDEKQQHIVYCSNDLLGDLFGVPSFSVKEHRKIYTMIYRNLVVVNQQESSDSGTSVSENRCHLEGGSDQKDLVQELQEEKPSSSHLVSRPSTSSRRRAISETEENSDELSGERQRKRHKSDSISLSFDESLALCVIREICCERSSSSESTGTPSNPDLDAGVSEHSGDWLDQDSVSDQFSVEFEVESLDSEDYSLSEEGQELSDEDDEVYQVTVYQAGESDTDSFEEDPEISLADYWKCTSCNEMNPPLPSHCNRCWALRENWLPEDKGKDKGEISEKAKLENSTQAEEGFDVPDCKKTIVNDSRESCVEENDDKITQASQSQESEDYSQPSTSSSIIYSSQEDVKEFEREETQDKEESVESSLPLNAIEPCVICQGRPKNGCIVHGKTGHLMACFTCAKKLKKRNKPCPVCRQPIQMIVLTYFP
# Mdm2 MdmX conf: human Mdm2/MdmX binding inhibition, confirmed | inhibition, % at 8 µM | luminescent assay | AID 489028 | shares compounds with Mdm2 MdmX PPI | 10,000 compounds, 55% hits; in the data active = inhibition above about 40%
# Full FLuc ctr: full-length luciferase inhibition in Mdm2/MdmX counter-screen. shares compounds with Mdm2 MdmX PPI. SaOS-2 full-length luciferase counterscreen, luminescence. inhibition, % at 8 µM. 6,200 compounds, 77% hits. AID 504607;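 active = mean inhibition at 8 µM reaching about 37%, which flags the compound as non-specific, limit read from the data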;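 also: p53-null SaOS-2 cells with luciferase driven by a doxycycline-inducible promoter; compound on cells about two nights before reading with doxycycline added after day one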
# Active calls of the source: *; u = inconclusive; x = no result given.
SMILES,Beta cell apopt,Bfl-1 A1 inh,CSC inhib,aSyn 5UTR inh,Mdm2 MdmX PPI,Mdm2 MdmX conf,Full FLuc ctr
CCC(Sc1nc2cc3c(cc2c(=O)n1Cc1ccco1)OCO3)C(=O)Nc1ccccc1OC (stereo not given),18,2,4,46,61*,44*,80*
O=C(CCS(=O)(=O)Cc1ccccc1)Nc1nc2c(s1)CCCC2,-11,0,47,-9,56*,63*,61*
CC(C)NC(=O)Nc1cccc2c1O[C@H](CN(C)C(=O)NC1CCCCC1)[C@H](C)CN([C@H](C)CO)C2=O,-4,1,16,x,3,x,x
Cc1ccc(N(C(=O)Cn2nnc(-c3ccc(C)o3)n2)C(C(=O)NC2CCCC2)c2ccncc2)cc1 (stereo not given),1,0,x,-8,55*,21,x
O=C(c1ccccc1Br)N(Cc1ccccc1)c1ccccc1,7,u,-11,13,7,x,x
COCC(C)N1CCC(n2nccc2NC(=O)CCCc2ccccc2)CC1 (stereo not given),6,-1,-10,5,-10,x,x
Cc1cccn2c(=O)c(/C=C(\C#N)C(=O)NCc3ccccc3)c(N3CCC(C(N)=O)CC3)nc12,-1,1,-15,-7,64*,1,x
CC(=O)N/C(=N\c1nc(C)cc(C)n1)Nc1ccc2ccccc2c1,33,0,8,-166,74*,72*,62*
Nc1nc(N)nc(-c2ccc(Cl)c(Cl)c2)n1,-16,-5,0,x,50*,35,x
NC(=O)c1[nH]cnc1N,2,0,2,19,-5,x,x
Cc1cccc(-n2ncc3c2CCCC3NC(=O)C2(C(N)=O)CC2)c1C (stereo not given),57,0,7,8,-14,x,x
CCOc1cccc(-c2c(C(=O)N/N=C(\C)c3ccncc3)nnn2-c2nonc2N)c1,x,1,-13,25,27,x,x
FC(F)(F)c1nnc2c(Sc3ccc(Cl)cc3)nc3ccccc3n12,3,0,49,37,85*,95*,32
CCN(c1ccccc1)S(=O)(=O)c1ccc(Cl)c(NC(=O)Nc2ccc(Cl)cc2C#N)c1,10,0,9,-10,99*,99*,56*
O=C(Nc1nccs1)c1cccc(N2C(=O)c3cccc4c([N+](=O)[O-])ccc(c34)C2=O)c1,2,0,36,-6,87*,9,x
O=C(CCCN1C(=O)c2ccccc2C1=O)NCc1cccnc1,1,0,-7,8,6,x,x
CC1=CC(=C2C(=O)c3ccccc3C2=O)C=C(C)O1,7,1,18,-129,20,x,x
CC(Oc1ccccc1)C(=O)Nc1nc(-c2ccccn2)cs1 (stereo not given),x,x,x,x,74*,75*,43*
Cc1nc2sccn2c(=O)c1S(=O)(=O)NCC1CCN(Cc2ccccc2Cl)CC1,-3,0,0,-7,-6,x,x
COc1ccc(-c2nsc3c(N4CCCCC4C)ncnc23)cc1 (stereo not given),2,-4,46,90*,84*,91*,25
O=c1[nH]c(C(F)(F)F)nc2ccc3ccccc3c12,3,1,-3,-10,-19,x,x
COc1ccc(C2=Nn3c(nnc3-c3cccnc3)SC2)cc1,x,x,x,16,x,x,x
COC(=O)[C@]1(Cc2ccccc2)N[C@H](c2ccc(-c3cc(C(C)=O)cs3)cc2)[C@@H]2C(=O)N(C)C(=O)[C@@H]21,-6,0,-6,32,36,x,x
COc1ccc(CN(C(=O)/C=C/C(=O)c2ccc(OC)cc2O)C(C(=O)NC2CCCCC2)c2ccncc2)cc1 (stereo not given),2,0,-1,13,-17,x,x
O=C(Nc1ccc(N2CCN(Cc3ccccc3F)CC2)cc1)c1ccc([N+](=O)[O-])o1,48,2,103*,105*,81*,69*,16
COc1ccc(NC(=O)CC2C(=O)N(C)C(=S)N2CCc2ccc(F)cc2)cc1 (stereo not given),2,2,46,6,2,x,x
Cc1ccc(C)c(C(=O)Nc2ccncc2)c1,-7,0,-26,18,-26,x,x
CS(=O)(=O)c1ccc(C(=O)OCc2nnc(-c3ccc(Cl)cc3)o2)cc1[N+](=O)[O-],-15,1,48,-23,96*,60*,15
